The results in this text go back to PubChem BioAssay (NCATS).

This assay can be described thus: qHTS profiling for inhibitors of Plasmodium falciparum (3D7) proliferation (AID 743322).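 Further: infected erythrocytes exposed to compound for 72 h before lysis; 100% = DMSO vehicle wells and 0% = 0.29 µM artemisinin.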 Conditions: P. falciparum 3D7 proliferation; at 28.7 µM (top of the series) unless noted. The source says:
Plasmodium falciparum is a virulent malarial parasite that kills 1-2 million people worldwide each year. Transmitted by mosquitoes, the sporozoite form of the parasite enters the blood stream to infect hepatocytes, where they become merozoites that infect red blood cells (erythrocytes). Within erythrocytes, merozoites begin a […] cycle of growth and division, after which the parasite is released to infect new red blood cells. Gametocytes, which form within erythrocytes as well, circulate in the bloodstream and are ingested by the mosquito, thereby completing the life cycle. To profile malarial isolates for differential chemical responses and to identify inhibitors of malarial growth, an assay that measures P. falciparum growth and replication within erythrocytes was employed. This assay uses a DNA binding fluorescent dye (SYBR Green) to detect parasite DNA following cell lysis. Because mature erythrocytes lack DNA, only Plasmodium-derived DNA is detected.
The SYBR Green viability assay was adapted from a method described previously (Plouffe et al., 2008). For screening 3 ul culture medium was dispensed into 1536 well black clear bottom plates (Aurora Biotechnologies) using a Multidrop Combi (Thermo Fisher Scientific Inc.), 23 nL compounds in DMSO were added by a pin tool (Kalypsys), and 5 ul of erythrocytes infected with P. falciparum (0.3% parasitemia, 2.5% hematocrit final concentration) were added. The plates were incubated at 37 C in a humidified incubator in 5% CO2 for 72 h, and 2 ul lysis buffer (20 mM Tris HCl, 10 mM EDTA, 0.16% saponin, 1.6% triton X, 10X SYBR Green I supplied as 10,000X […] by Invitrogen) was added to each well. The plates were mixed for 25 sec with gentle shaking and incubated overnight at room temperature in the dark. The following morning, fluorescence intensity at 485(14) nm excitation and 535(25) nm emission wavelengths was measured on an EnVision (Perkin Elmer) plate reader. Plate reads were normalized relative to the control inhibitor (0.29 uM artemisinin) and vehicle (DMSO) wells present on each plate and then corrected by an algorithm using vehicle-only control plates at the beginning and end of the compound plate stack.
(In qHTS, concentration-response curves come from the screen itself.)
Regarding `CC(=O)NCCC(=O)N[C@@H](CCC(N)=O)C(=O)N[C@@H](CO)C(=O)N[C@@H](CCC(N)=O)C(=O)N[C@@H](CCC(N)=O)C(=O)N[C@H](C(=O)N[C@@H](Cc1ccccc1)C(=O)N[C@]1(C)CCCCCCC=CCCC[C@@](C)(C(=O)N[C@@H](CCC(N)=O)C(=O)N[C@@H](CC(N)=O)C(N)=O)NC(=O)[C@H](CC(C)C)NC(=O)[C@H](CC(C)C)NC(=O)[C@@H](CCCNC(=N)N)NC(=O)[C@H](Cc2c[nH]c3ccccc23)NC(=O)[C@H](CC(C)C)NC(=O)[C@H](CC(N)=O)NC1=O)[C@H](C)O`, the remaining parasite growth % (stronger effect = lower value) was 38.2%.

With `O=C1C(CCC(O)c2ccc(F)cc2)C(c2ccc(O)cc2)N1c1ccc(F)cc1` (stereo not given), the remaining parasite growth % (stronger effect = lower value) is 18.4%.

Take `COc1nc(C)cnc1NS(=O)(=O)c1cccnc1-c1ccc(-c2nnco2)cc1`: the remaining parasite growth % (stronger effect = lower value) amounted to 63.7%.

Turning to `O=C(Nc1ccc(OC(F)(F)F)cc1)c1sccc1NCc1ccnc2ccccc12`, the remaining parasite growth % (stronger effect = lower value) came to 71.5%.

As for `O=C(O)c1ccc(O)c2ncc(N3CCOCC3)cc12`, the remaining parasite growth % (stronger effect = lower value) was 22.3%.

As to `O=C(O)Cc1cccc(OCCCN(Cc2cccc(C(F)(F)F)c2Cl)CC(c2ccccc2)c2ccccc2)c1`, the remaining parasite growth % (stronger effect = lower value) was determined as 36.2%.

`C[C@@H](O[C@H]1OCCN(Cc2n[nH]c(=O)[nH]2)[C@@H]1c1ccc(F)cc1)c1cc(C(F)(F)F)cc(C(F)(F)F)c1`: the remaining parasite growth % (stronger effect = lower value) is 16.5%.

For `CNC(=O)c1cc(Oc2ccc(NC(=O)Nc3ccc(Cl)c(C(F)(F)F)c3)c(F)c2)ccn1`, the remaining parasite growth % (stronger effect = lower value) worked out at 1.04%.

Turning to `CC(C)CNc1ccnc(NCc2csc(-c3ccccc3)n2)n1`, the remaining parasite growth % (stronger effect = lower value) stood at 3.03%.

As for `CN(C)CC[C@H](CSc1ccccc1)Nc1ccc(S(=O)(=O)NC(=O)c2ccc(N3CCN(Cc4ccccc4-c4ccc(Cl)cc4)CC3)cc2)cc1[N+](=O)[O-]`, the remaining parasite growth % (stronger effect = lower value) turned out to be 11.6%.

For `CC1=C[C@@H]2[C@@H]([C@@H](O)C[C@@]3(C)[C@H]2C[C@@H](C)[C@]3(O)C(=O)CO)[C@@]2(C)Cc3cnn(-c4ccccc4)c3C=C12`, the remaining parasite growth % (stronger effect = lower value) amounted to 0.407%.

In the case of `Cc1ccc(NC(=O)c2ccc(CN3CCN(C)CC3)cc2)cc1Nc1nc(-c2cccnc2)cs1`, the remaining parasite growth % (stronger effect = lower value) is 0.463%.

Take `OCCn1cc(-c2ccc3c(c2)CCC3=NO)c(-c2ccncc2)n1`: the remaining parasite growth % (stronger effect = lower value) was found to be 89.8%.

Consider `CO[C@@H]1C(N(C)C(=O)c2ccccc2)C[C@H]2O[C@]1(C)n1c3ccccc3c3c4c(c5c6ccccc6n2c5c31)C(=O)NC4=O` (stereo not given in full), for which the remaining parasite growth % (stronger effect = lower value) turned out to be 110%.

Turning to `CN(C)CCCNC(=O)c1ccc(-c2cc(O)c3ncccc3c2)cc1`, the remaining parasite growth % (stronger effect = lower value) came out at 3.59%.

In the case of `O=C(Nc1cccc(Cl)c1)Nc1ncc(CCNc2ncnc3ccsc23)s1`, the remaining parasite growth % (stronger effect = lower value) amounted to 0.421%.

On to `C=C[C@@H]1CN2CCC1C[C@@H]2C(O)c1ccnc2ccc(OC)cc12` (stereo not given in full), for which the remaining parasite growth % (stronger effect = lower value) came out at 2.76%.

Consider `O=C1CN2Cc3c(ccc(Cl)c3Cl)N=C2N1`, for which the remaining parasite growth % (stronger effect = lower value) is 87%.

In the case of `Cc1ccc(C(=O)N(CCCN)[C@@H](c2nc3cc(Cl)ccc3c(=O)n2Cc2ccccc2)C(C)C)cc1`, the remaining parasite growth % (stronger effect = lower value) is -0.752%.

As for `Clc1ccc(COC(Cn2ccnc2)c2ccc(Cl)cc2Cl)c(Cl)c1` (stereo not given), the remaining parasite growth % (stronger effect = lower value) was -0.257%.

With `Nc1ccc(-c2ccc3ncc4ccc(=O)n(-c5cccc(C(F)(F)F)c5)c4c3c2)cn1`, the remaining parasite growth % (stronger effect = lower value) was -1.33%.

`CNC(=O)c1cc(COc2nnc(Nc3ccc(Cl)cc3)c3ccoc23)ccn1`: the remaining parasite growth % (stronger effect = lower value) amounted to 54.7%.

As to `CC(C)Oc1cc(Nc2nc(N[C@@H](C)c3ccc(F)cn3)ncc2Cl)[nH]n1`, the remaining parasite growth % (stronger effect = lower value) turned out to be 3.18%.

In the case of `COc1c(C)cnc(Cn2cnc3c(Cl)nc(N)nc32)c1C`, the remaining parasite growth % (stronger effect = lower value) amounted to 40.5%.

As for `Cc1c(C(=O)Nc2ccc(N3C[C@@H](C)O[C@@H](C)C3)nc2)cccc1-c1ccc(OC(F)(F)F)cc1`, the remaining parasite growth % (stronger effect = lower value) is 72.2%.

On to `CCC(=O)N1CCN(c2ccc(-n3c(=O)ccc4cnc5ccc(-c6cnc7ccccc7c6)cc5c43)cc2C(F)(F)F)CC1`, for which the remaining parasite growth % (stronger effect = lower value) is 4.73%.

With `CCCCn1c(=O)n(Cc2ccccc2F)c(=O)c2[nH]c(Cc3ccc(NC(C)=O)cc3)nc21`, the remaining parasite growth % (stronger effect = lower value) is 71.1%.

Consider `COc1cc2nccc(Oc3ccc(NC(=O)Nc4cc(C)on4)c(Cl)c3)c2cc1OC`, for which the remaining parasite growth % (stronger effect = lower value) came to 62.8%.

`Cc1csc(-c2nnc(Nc3ccc(Oc4ncccc4-c4ccnc(N)n4)cc3)c3ccccc23)c1`: the remaining parasite growth % (stronger effect = lower value) was determined as 93.3%.

Take `NC(=O)c1ccc(N(C(N)=O)c2c(F)cccc2F)nc1-c1ccc(F)cc1F`: the remaining parasite growth % (stronger effect = lower value) was 84.7%.

Take `Cc1nn(Cc2ccccc2Cl)c(C)c1CN(C)CC(O)COc1ccc(Cl)cc1` (stereo not given): the remaining parasite growth % (stronger effect = lower value) was 29.8%.

`CCOC(=O)[C@@H](N)CCC(=O)N[C@@H](CSCc1ccccc1)C(=O)N[C@@H](C(=O)OCC)c1ccccc1`: the remaining parasite growth % (stronger effect = lower value) was determined as 51.1%.

Turning to `CCCCc1ccc(NS(=O)(=O)c2ccc(C)c(C(=O)N3CCN(c4cccc(C)c4C)CC3)c2)cc1`, the remaining parasite growth % (stronger effect = lower value) was 37.4%.

Turning to `CCN(CC)CCCCNc1nc2cc(Cl)c(Cl)cc2nc1-c1ccc(-c2cccs2)s1`, the remaining parasite growth % (stronger effect = lower value) is 0.96%.

Turning to `CC(C)C[C@@H](C(=O)N[C@H](C(=O)OC1CCCC1)c1ccccc1)[C@H](O)C(=O)NO`, the remaining parasite growth % (stronger effect = lower value) worked out at 3.5%.

Take `COC(=O)Nc1ccc(-c2nc(N3CCOCC3)c3cnn(C4CCN(C(=O)OC)CC4)c3n2)cc1`: the remaining parasite growth % (stronger effect = lower value) was determined as 3.29%.

Consider `CN(C)CCN(C)C(=O)c1ccc(NC(=O)Nc2ccc(-c3nc(N4CCOCC4)c4ccn(CC(F)(F)F)c4n3)cc2)cc1`, for which the remaining parasite growth % (stronger effect = lower value) was -0.909%.

Turning to `CN1C(=O)C(Cc2c[nH]c3ccccc23)NC1=S` (stereo not given), the remaining parasite growth % (stronger effect = lower value) was found to be 109%.

For `COc1cc([C@@H]2c3cc4c(cc3[C@@H](O[C@@H]3O[C@@H]5CO[C@@H](C)O[C@@H]5[C@H](O)[C@@H]3O)[C@H]3COC(=O)[C@H]23)OCO4)cc(OC)c1O`, the remaining parasite growth % (stronger effect = lower value) is 51.5% [at 9.63 µM].

Take `COc1cc2c(cc1OC)CC(=O)N(CCCN(C)C[C@H]1Cc3cc(OC)c(OC)cc31)CC2`: the remaining parasite growth % (stronger effect = lower value) was 105%.
